Source: ChEMBL document CHEMBL3433997, “St. Jude Leishmania screening dataset” (2016)

Each compound was assayed against Solute carrier family 2, facilitated glucose transporter member 1 (Homo sapiens) (UniProt P11166) (assay: ST_JUDE_LEISH: Cytotoxicity at 2uM final concentration against transgenic Leishmania Mexicana promastigotes LmGLUT1 that are glucose transport deficient and complemented with the human glucose transporter GLUT1. Activity is measured by DNA content using SYBR green in vitro).
Sequence of Solute carrier family 2, facilitated glucose transporter member 1 (Homo sapiens) (P11166 whole entry): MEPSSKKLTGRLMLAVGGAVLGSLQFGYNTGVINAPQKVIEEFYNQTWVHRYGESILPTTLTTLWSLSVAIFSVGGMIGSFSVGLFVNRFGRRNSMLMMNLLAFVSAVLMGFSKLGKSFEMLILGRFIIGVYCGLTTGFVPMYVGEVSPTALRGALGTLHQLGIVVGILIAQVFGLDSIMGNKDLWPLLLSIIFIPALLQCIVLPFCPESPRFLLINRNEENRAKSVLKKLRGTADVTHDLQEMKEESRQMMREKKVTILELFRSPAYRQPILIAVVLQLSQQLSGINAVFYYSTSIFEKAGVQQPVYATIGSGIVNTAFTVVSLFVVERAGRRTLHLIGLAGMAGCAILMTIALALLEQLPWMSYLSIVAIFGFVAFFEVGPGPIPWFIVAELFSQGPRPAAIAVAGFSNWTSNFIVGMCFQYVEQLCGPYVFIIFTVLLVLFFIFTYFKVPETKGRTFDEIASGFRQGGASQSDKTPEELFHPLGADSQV
Type: functional

SMILES | inhibition
Cc1ccc(Nc2nccc(NCC(O)c3ccc(C(F)(F)F)cc3)n2)cc1 (stereo not given) | 10%
Nc1ccc(-c2cc(Cl)cc(Cl)c2)cc1-c1cc2ccccc2[nH]1 | 2.84%
Cc1ccc(S(=O)(=O)n2nccc2-c2c(-c3ccc(Cl)cc3)noc2C)cc1 | 3.44%
Cc1cc2[nH]c(-c3ccc(C(=O)NCCCN4CCN(c5cccc(Cl)c5)CC4)cc3F)nc2cc1Cl | -0.3%
Nc1cc(C(F)(F)F)ccc1Cl | -1.56%
CCN(CC)CCCC(C)N=c1cc(C=Cc2ccc([N+](=O)[O-])cc2)[nH]c2ccc(OC)cc12 (stereo not given) | 2.45%
COc1cc2nc(N3CCC(CNC(=O)c4ccc(-c5ccc(C(=O)N(C)C)cc5OCCN(C)C)cc4)CC3)nc(N)c2cc1OC | 0.34%
Cc1n[nH]c2cc(Nc3ccnc(Nc4cccc(CN5CCOCC5)c4)n3)ccc12 | 7.68%
COc1ccc(-c2nc3cccnc3n2CC(=O)Nc2c(C)cc(C)cc2C)c(OC)c1 | -0.28%
COc1ccc(C(=O)Nc2ccc3nc(N4CCCCC4)cc(C)c3c2)cc1OC | 1.54%
Cc1cc2ncn(-c3nccc(NCc4ccc(F)c(C)c4)n3)c2cc1C | 4%
Fc1ccc(-c2csc3ncnc(Cl)c23)cc1 | -0.36%
NCc1cccc(-c2cccc(CNC3CCN(Cc4ccccc4)CC3)c2)c1 | 6.06%
O=C(Nc1cc(C(F)(F)F)ccc1N1CCOCC1)C(Cl)(Cl)Cl | 10.4%
CN1CCN(c2ccc(-c3nc4ccc(OCc5cc(Cl)cc(Cl)c5)c(C(N)=O)c4[nH]3)cc2)CC1 | 1.82%
Cn1cncc1C(=O)Nc1cccc(-c2ccc(-c3nc4cc(F)ccc4[nH]3)cc2)c1 | 0%
Cc1ccccc1C1CCN(C2CCC(NC(=O)/C=C/c3ccc(Cl)cc3)CC2)CC1 (stereo not given) | 1.76%
CN1CCOc2ccc(Nc3nnc(-c4cccc(-c5cccnc5)c4)o3)cc2C1 | 3.12%
O=C(c1cc(-c2ccccc2)n[nH]1)N1CCN(S(=O)(=O)c2ccc(Cl)s2)CC1 | 4.06%
CCc1sc(N2CCN(C)CC2)nc1C(=O)NCCc1ccc(Cl)c(Cl)c1 | 4.62%

SMILES | inhibition
CC(C)(C)NCCN(Cc1ccc(-c2ccc(C(F)(F)F)cc2)cc1)C(=O)Cn1c(SCc2ccc(F)cc2)nc(=O)c2c1CCC2 | 0.94%
O=C(c1ccccc1[N+](=O)[O-])N(Cc1ccccc1)c1ccccn1 | 4.59%
CCC(C)c1ccc(-n2c(Nc3ccccc3)nc3cc(S(N)(=O)=O)ccc32)cc1 (stereo not given) | 12.3%
CCCN(CCC)S(=O)(=O)c1ccc(C(=O)N2CCC(C(=O)OCC)CC2)cc1 | 6.42%
COc1ccc2nc(SC(C)C(=O)c3c[nH]c4ccccc34)[nH]c2c1 (stereo not given) | 2.5%
O=C(Nc1ccc2[nH]c(-c3ccccc3)nc2c1)c1cc(-c2ccc3c(c2)OCCO3)n[nH]1 | 12.2%
CCC(CC)N1CCN(CC(=O)Nc2ccc([N+](=O)[O-])cc2C(=O)Nc2cccc(OC)c2)CC1 | 3.1%
C#CCCC(=O)Nc1cccc(-c2cccc(-c3nc4cc(C(F)(F)F)ccc4[nH]3)c2)c1 | -2.22%
COc1ccc(-c2ccc(NC(=O)c3cccc(C#N)c3)cc2)cc1CN1CCCC(C(N)=O)C1 (stereo not given) | 3.09%
Cc1cc(N(C)C)nc(Nc2ccc(NC(=O)c3c(F)cccc3Cl)cc2)n1 | 7.36%
Cc1cc(=NN=Cc2ccc(F)cc2)c2ccc(C(F)(F)F)cc2[nH]1 | 3%
COc1ccc2c(Nc3ccc(N4CCN(C)CC4)cc3)cc(C)nc2c1 | 9.36%
CN(C)CCN(C)C(=O)c1cc(-c2ccncc2)c(-c2ccc(Cl)c(O)c2)o1 | 8.43%
CCn1ccc2c(N3CCCCS3(=O)=O)cc(C(=O)N[C@@H](Cc3ccccc3)[C@H](O)CNC(C)(C)c3cccc(C(F)(F)F)c3)cc21 | 0.44%
COc1cccc(CN2CCCC(COC(c3ccc(F)cc3)c3ccc(F)cc3)C2)c1O (stereo not given) | 0.95%
CCc1ccc(C2CCN(CCCCNC(=O)c3ccc(-c4ccc(C#N)cc4)cc3)CC2)c(OCCO)c1 | 0.42%
Nc1nc(N)c2c(Oc3cccnc3)cccc2n1 | 0.1%
CN1CCC(C(=O)Nc2cccc(-c3ccc(-c4nc5cc(F)ccc5[nH]4)cc3)c2)CC1 | 8.64%
Oc1ccc(Nc2nc(NCc3ccco3)c3ccccc3n2)cc1 | 25.1%
COc1cc(NC(=O)c2nn(CCCN3CCC(N4CCCC4)CC3)cc2-c2ccc(Cl)c(Cl)c2)cc(OC)c1OC | 1.76%

What follows are compounds tested against Hexose transporter 1 (Plasmodium falciparum) (UniProt O97467) (assay: ST_JUDE_LEISH: Cytotoxicity at 2uM final concentration against transgenic Leishmania Mexicana promastigotes LmPfHT that are glucose transport deficient and complemented with the Plasmodium falciparum hexose transporter. Activity is measured by DNA content using SYBR green in vitro).
Type: functional

SMILES | inhibition
Cc1ccc(Nc2nccc(NCC(O)c3ccc(C(F)(F)F)cc3)n2)cc1 (stereo not given) | 6.26%
Nc1ccc(-c2cc(Cl)cc(Cl)c2)cc1-c1cc2ccccc2[nH]1 | 1.08%
Cc1ccc(S(=O)(=O)n2nccc2-c2c(-c3ccc(Cl)cc3)noc2C)cc1 | 3.35%
Cc1cc2[nH]c(-c3ccc(C(=O)NCCCN4CCN(c5cccc(Cl)c5)CC4)cc3F)nc2cc1Cl | 0.43%
Nc1cc(C(F)(F)F)ccc1Cl | -2.13%
CCN(CC)CCCC(C)N=c1cc(C=Cc2ccc([N+](=O)[O-])cc2)[nH]c2ccc(OC)cc12 (stereo not given) | 5.16%
COc1cc2nc(N3CCC(CNC(=O)c4ccc(-c5ccc(C(=O)N(C)C)cc5OCCN(C)C)cc4)CC3)nc(N)c2cc1OC | 0.98%
Cc1n[nH]c2cc(Nc3ccnc(Nc4cccc(CN5CCOCC5)c4)n3)ccc12 | 6.54%
COc1ccc(-c2nc3cccnc3n2CC(=O)Nc2c(C)cc(C)cc2C)c(OC)c1 | -1.73%
COc1ccc(C(=O)Nc2ccc3nc(N4CCCCC4)cc(C)c3c2)cc1OC | -0.36%
Cc1cc2ncn(-c3nccc(NCc4ccc(F)c(C)c4)n3)c2cc1C | 4.86%
Fc1ccc(-c2csc3ncnc(Cl)c23)cc1 | -0.72%
NCc1cccc(-c2cccc(CNC3CCN(Cc4ccccc4)CC3)c2)c1 | 5.41%
O=C(Nc1cc(C(F)(F)F)ccc1N1CCOCC1)C(Cl)(Cl)Cl | 9.77%
CN1CCN(c2ccc(-c3nc4ccc(OCc5cc(Cl)cc(Cl)c5)c(C(N)=O)c4[nH]3)cc2)CC1 | 5.73%
Cn1cncc1C(=O)Nc1cccc(-c2ccc(-c3nc4cc(F)ccc4[nH]3)cc2)c1 | -0.68%
Cc1ccccc1C1CCN(C2CCC(NC(=O)/C=C/c3ccc(Cl)cc3)CC2)CC1 (stereo not given) | 2.6%
CN1CCOc2ccc(Nc3nnc(-c4cccc(-c5cccnc5)c4)o3)cc2C1 | 2.67%
O=C(c1cc(-c2ccccc2)n[nH]1)N1CCN(S(=O)(=O)c2ccc(Cl)s2)CC1 | 1.3%
CCc1sc(N2CCN(C)CC2)nc1C(=O)NCCc1ccc(Cl)c(Cl)c1 | 3.9%

SMILES | inhibition
CC(C)(C)NCCN(Cc1ccc(-c2ccc(C(F)(F)F)cc2)cc1)C(=O)Cn1c(SCc2ccc(F)cc2)nc(=O)c2c1CCC2 | 1.75%
O=C(c1ccccc1[N+](=O)[O-])N(Cc1ccccc1)c1ccccn1 | 4.79%
CCC(C)c1ccc(-n2c(Nc3ccccc3)nc3cc(S(N)(=O)=O)ccc32)cc1 (stereo not given) | 6.89%
CCCN(CCC)S(=O)(=O)c1ccc(C(=O)N2CCC(C(=O)OCC)CC2)cc1 | 5.73%
COc1ccc2nc(SC(C)C(=O)c3c[nH]c4ccccc34)[nH]c2c1 (stereo not given) | 0.87%
O=C(Nc1ccc2[nH]c(-c3ccccc3)nc2c1)c1cc(-c2ccc3c(c2)OCCO3)n[nH]1 | 11.6%
CCC(CC)N1CCN(CC(=O)Nc2ccc([N+](=O)[O-])cc2C(=O)Nc2cccc(OC)c2)CC1 | 1.8%
C#CCCC(=O)Nc1cccc(-c2cccc(-c3nc4cc(C(F)(F)F)ccc4[nH]3)c2)c1 | 1.99%
COc1ccc(-c2ccc(NC(=O)c3cccc(C#N)c3)cc2)cc1CN1CCCC(C(N)=O)C1 (stereo not given) | 2.51%
Cc1cc(N(C)C)nc(Nc2ccc(NC(=O)c3c(F)cccc3Cl)cc2)n1 | 7.84%
Cc1cc(=NN=Cc2ccc(F)cc2)c2ccc(C(F)(F)F)cc2[nH]1 | 4.59%
COc1ccc2c(Nc3ccc(N4CCN(C)CC4)cc3)cc(C)nc2c1 | 6.21%
CN(C)CCN(C)C(=O)c1cc(-c2ccncc2)c(-c2ccc(Cl)c(O)c2)o1 | 8.13%
CCn1ccc2c(N3CCCCS3(=O)=O)cc(C(=O)N[C@@H](Cc3ccccc3)[C@H](O)CNC(C)(C)c3cccc(C(F)(F)F)c3)cc21 | -1.1%
COc1cccc(CN2CCCC(COC(c3ccc(F)cc3)c3ccc(F)cc3)C2)c1O (stereo not given) | 1.89%
CCc1ccc(C2CCN(CCCCNC(=O)c3ccc(-c4ccc(C#N)cc4)cc3)CC2)c(OCCO)c1 | 3.19%
Nc1nc(N)c2c(Oc3cccnc3)cccc2n1 | -1.61%
CN1CCC(C(=O)Nc2cccc(-c3ccc(-c4nc5cc(F)ccc5[nH]4)cc3)c2)CC1 | 10.3%
Oc1ccc(Nc2nc(NCc3ccco3)c3ccccc3n2)cc1 | 20.8%
COc1cc(NC(=O)c2nn(CCCN3CCC(N4CCCC4)CC3)cc2-c2ccc(Cl)c(Cl)c2)cc(OC)c1OC | 2.09%
